“And” between values parts separate entries of the source, which are not always exact repeats. Identical values can stand only once. Compounds without any hit were thinned out: in the full panel of roughly 83,000, 20% have a hit.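 Results are percent growth after 48 hours of single-concentration exposure. 100 means growth as in untreated cells, lower positive values show inhibition; negative values down to -100 show cell death.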 Some structures have more than one record in an assay (separate samples or runs), and their calls can disagree. The source made the active and inactive calls. Rule for the calls: active = growth percent below 10; inactive = the rest.

The first assay deals with LOX IMVI melanoma. As to the kind of experiment: NCI-60 one-dose screen, 48 h (100 = growth as untreated, 0 = no growth, -100 = all killed). The note with it: 10 µM.
On to `Oc1ccc2ccccc2c1N=Nc1ccccn1`, for which the growth was 6.2% (active).

For the molecule `OC(c1cc(-c2ccc(C(F)(F)F)cc2)nc(C(F)(F)F)c1)C1CCCCN1` (centres undefined), the growth was -55.2% (active) and -97.5% (active) and -80.7% (active).

Regarding `C/C(=N/NC(N)=S)c1ccc(C)cc1`, the growth is 108% (inactive).

Take `N#Cc1c2ccccc2nc2ccccc12`: the growth was 101% (inactive).

For the molecule `O=C1CSC(=S)N1Cc1cccnc1`, the growth is 17.5% (inactive).

As for `O=C(c1ccccc1)C(Br)[N+](=O)[O-]` (centres undefined), the growth was 80.5% (inactive).

With `CC(/C=N/NC(N)=S)Cc1ccc(C(C)C)cc1` (centres undefined), the growth was 79.5% (inactive).

Regarding `Nc1cc(-c2ccccc2)ccc1O`, the growth was 90% (inactive).

On to `O=C(Cc1nc2cc(Cl)c(Cl)cc2nc1CC(=O)c1cccnc1)c1cccnc1`, for which the growth is 65.4% (inactive).

On to `COc1cccc2c1C(=O)c1c(O)c3c(c(O)c1C2=O)C[C@@](O)(C(=O)CO)C[C@@H]3OC1CC(OC(C)=O)C(OC(C)=O)C(C)O1` (some centres undefined), for which the growth is -75.4% (active).

On to `O=[N+]([O-])c1ccc([I+]c2ccccc2)cc1`, for which the growth is -81.9% (active).

`CN=C(N)N/N=C(\C)c1ccc2c(c1)Cc1ccccc1-2`: the growth was -83.9% (active).

On to `CCN(CC)CCNc1ccc([N+](=O)[O-])c2sc3ccccc3c(=O)c12`, for which the growth is 19.4% (inactive).

On to `O/N=C1\c2ccccc2-c2ccc(F)cc21`, for which the growth was 96.6% (inactive).

On to `COc1cc(NC(=O)C2=C(C)NC(C)=C(C(=O)Nc3cc(OC)c(Cl)cc3OC)C2c2cccc([N+](=O)[O-])c2)c(OC)cc1Cl`, for which the growth is 22.8% (inactive).

For the molecule `CCN(CC)CCNC(Cc1ccccc1)c1ccc(OCc2ccccc2)cc1` (centres undefined), the growth is 58.6% (inactive).

On to `c1ccc(C2NCCNC2c2ccccc2)cc1` (centres undefined), for which the growth was 99.1% (inactive).

`O=[N+]([O-])c1ccc(Oc2ccccc2Cl)c([N+](=O)[O-])c1`: the growth is 44.2% (inactive).

For the molecule `O=C(O)c1ccc2c(c1)C(=O)c1ccccc1C2=O`, the growth was 96.1% (inactive).

On to `CCC[CH2][Sn]1([CH2]CCC)[O]C2C(CO)OC(n3ccc(N)nc3=O)C2[O]1` (centres undefined), for which the growth was -57% (active).

Regarding `COc1cc2c(c(OC)c1OC)-c1ccc(NCc3ccccc3)c(=O)cc1[C@@H](NC(C)=O)CC2`, the growth is 21.2% (inactive).

On to `CCN1CCCC(Nc2cc(C)nc(/N=C(/N)Nc3ccc(Cl)c(Cl)c3)n2)C1` (centres undefined), for which the growth was -61.5% (active).

For `CN=C(N)N/N=C(\c1ccccc1)c1ccc(Br)cc1`, the growth is 0.411% (active).

As for `C(=N\Nc1ccc2ccccc2n1)/c1ccccn1`, the growth is 15.1% (inactive).

`CC(C)c1ccc(Nc2n[nH]c(=S)s2)cc1`: the growth was 101% (inactive).

The test system of a further assay is SK-MEL-28 melanoma. The description is as above. The following applies: 10 µM unless noted.
On to `Oc1ccc2ccccc2c1N=Nc1ccccn1`, for which the growth is 40.7% (inactive).

Take `OC(c1cc(-c2ccc(C(F)(F)F)cc2)nc(C(F)(F)F)c1)C1CCCCN1` (centres undefined): the growth is -76.1% (active) and -93.1% (active) and 45.2% (inactive).

Regarding `C/C(=N/NC(N)=S)c1ccc(C)cc1`, the growth is 111% (inactive).

For the molecule `N#Cc1c2ccccc2nc2ccccc12`, the growth was 132% (inactive).

For the molecule `O=C1CSC(=S)N1Cc1cccnc1`, the growth is 92.1% (inactive).

With `O=C(c1ccccc1)C(Br)[N+](=O)[O-]` (centres undefined), the growth was 106% (inactive).

In the case of `CC(/C=N/NC(N)=S)Cc1ccc(C(C)C)cc1` (centres undefined), the growth was 82.4% (inactive).

For the molecule `Nc1cc(-c2ccccc2)ccc1O`, the growth is 93.3% (inactive).

`Oc1c(C(Nc2ccccc2)c2ccccc2)ccc2cccnc12` (centres undefined): the growth was 53.3% (inactive).

As for `O=C(Cc1nc2cc(Cl)c(Cl)cc2nc1CC(=O)c1cccnc1)c1cccnc1`, the growth is 87.1% (inactive).

As to `COc1cccc2c1C(=O)c1c(O)c3c(c(O)c1C2=O)C[C@@](O)(C(=O)CO)C[C@@H]3OC1CC(OC(C)=O)C(OC(C)=O)C(C)O1` (some centres undefined), the growth is -8.16% (active).

As for `O=[N+]([O-])c1ccc([I+]c2ccccc2)cc1`, the growth is -76.8% (active).

As to `O=C1C=CC(=O)N1c1ccccc1`, the growth was 117% (inactive).

As to `O=[N+]([O-])CC(O)c1ccccc1` (centres undefined), the growth is 108% (inactive).

Consider `CCCCCCCCCCCCNCCCc1ccccc1`, for which the growth is 73.4% (inactive).

Take `CN=C(N)N/N=C(\C)c1ccc2c(c1)Cc1ccccc1-2`: the growth was -98.4% (active).

`CCN(CC)CCNc1ccc([N+](=O)[O-])c2sc3ccccc3c(=O)c12`: the growth was 35.4% (inactive).

Consider `O/N=C1\c2ccccc2-c2ccc(F)cc21`, for which the growth is 111% (inactive).

As to `COc1cc(NC(=O)C2=C(C)NC(C)=C(C(=O)Nc3cc(OC)c(Cl)cc3OC)C2c2cccc([N+](=O)[O-])c2)c(OC)cc1Cl`, the growth was 24.4% (inactive).

`CCN(CC)CCNC(Cc1ccccc1)c1ccc(OCc2ccccc2)cc1` (centres undefined): the growth is 62.5% (inactive).

Consider `c1ccc(C2NCCNC2c2ccccc2)cc1` (centres undefined), for which the growth is 111% (inactive).

As for `COC(=O)Nc1nc2ccc(C3(c4ccc(F)cc4)OCCO3)cc2[nH]1`, the growth was 48.1% (inactive).

As to `O=[N+]([O-])c1ccc(Oc2ccccc2Cl)c([N+](=O)[O-])c1`, the growth is 103% (inactive).

Consider `O=C(O)c1ccc2c(c1)C(=O)c1ccccc1C2=O`, for which the growth is 111% (inactive).

For `C=C(C(N)=O)C(N)C(=O)O` (centres undefined), the growth was 106% (inactive).

As to `CCC[CH2][Sn]1([CH2]CCC)[O]C2C(CO)OC(n3ccc(N)nc3=O)C2[O]1` (centres undefined), the growth was -90.3% (active).

Consider `COc1cc2c(c(OC)c1OC)-c1ccc(NCc3ccccc3)c(=O)cc1[C@@H](NC(C)=O)CC2`, for which the growth is 42.2% (inactive).

As for `CCN1CCCC(Nc2cc(C)nc(/N=C(/N)Nc3ccc(Cl)c(Cl)c3)n2)C1` (centres undefined), the growth was -87.8% (active).

Take `CN=C(N)N/N=C(\c1ccccc1)c1ccc(Br)cc1`: the growth is 48% (inactive).

As to `O=C(NOC(=O)c1ccccc1)c1ccccc1`, the growth was 119% (inactive).

As to `O=[n+]1c2ccccc2n([O-])c2cc(Cl)ccc21`, the growth was 99.2% (inactive).

As for `C(=N\Nc1ccc2ccccc2n1)/c1ccccn1`, the growth was 32.9% (inactive).

In the case of `O=C(CCl)N1c2ccccc2Sc2c1ccc1ccccc21`, the growth is 111% (inactive).

For `CC(C)c1ccc(Nc2n[nH]c(=S)s2)cc1`, the growth was 112% (inactive).

The record behind these values is PubChem BioAssay (NCI).
